High-throughput results deposited in PubChem by National Center for Advancing Translational Sciences (NCATS).
Many of the other results were omitted from the sample, so hits are more common in it than they were.
SARS PLP yeast = SARS-CoV PLP inhibition in yeast | S. cerevisiae expressing SARS-CoV PLpro, growth rescue | Potency, µM (doses to about 32.9 µM), hits mostly activators | 330,000 compounds, 0.19% hits | AID 485353; calls by dose curve; further: nearly all actives have a fitted effect of over 55% in size
AMA1-RON2 inh = inhibitors of Plasmodium falciparum AMA1-RON2 interaction; AlphaScreen AMA1-biotinylated RON2 peptide binding; AID 720542; 360,000 compounds, 0.2% hits; Potency, µM (top dose mostly 58.2 µM), actives largely listed as inhibitors; further: nearly all actives have a fitted effect of over 45% in size
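AMA1 (3D7) with his tag at 25 nM final met compounds first, then biotinylated RON2 peptide at 25 nM; detection used donor plus acceptor beads, 10 µg/mL apiece, read by AlphaScreen after 30 min at room temperature.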
AmpC inh detg = AmpC beta-lactamase inhibition with detergent present. P00811. AmpC hydrolysis of nitrocefin, absorbance 480 nm, 0.01% Triton. Potency, µM (doses to about 114 µM), actives largely listed as inhibitors. 370,000 compounds, 0.041% hits. AID 485294; further: nearly all actives have a fitted effect of over 25% in size
Target sequence (P00811 whole entry, looked up): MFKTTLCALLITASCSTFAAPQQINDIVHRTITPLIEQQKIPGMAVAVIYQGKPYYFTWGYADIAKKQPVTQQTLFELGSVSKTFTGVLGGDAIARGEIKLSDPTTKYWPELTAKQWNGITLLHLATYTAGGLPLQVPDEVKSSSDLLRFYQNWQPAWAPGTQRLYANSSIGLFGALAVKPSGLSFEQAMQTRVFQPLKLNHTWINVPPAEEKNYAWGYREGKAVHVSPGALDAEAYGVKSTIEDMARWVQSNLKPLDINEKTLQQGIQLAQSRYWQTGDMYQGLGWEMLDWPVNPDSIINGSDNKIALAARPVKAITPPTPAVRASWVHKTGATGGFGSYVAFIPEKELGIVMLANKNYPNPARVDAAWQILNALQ
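20 mM phosphate pH 7.0 + 0.01% (detergent screen) or 0.0001% Triton X-100; 5.3 nM AmpC reagent; cpd preinc 15 min RT; nitrocefin (800 uM stock) to start; A480 q20 s × 4 min; Activity was normalised to no-enzyme and no-compound control wells.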
CHX counter = counter-screen for Shiga toxin inhibitors: cycloheximide protein synthesis inhibition; max response, %; cell reporter, cycloheximide protein synthesis inhibition counterscreen; 300,000 compounds, 12% hits; in the data active means max response mostly above about 13%, no sharp cut-off; inactive means mostly below about 14%; further: read at 38.3 µM for the half of the compounds with a filed dose
AmpC no deterg = inhibitors of E. coli AmpC beta-lactamase without detergent; 330,000 compounds, 0.52% hits; Potency, µM (highest dose often 57.1 µM), most hits filed as inhibitors; AID 485341; AmpC nitrocefin hydrolysis, absorbance 480 nm, 0.0001% Triton; P00811; further: nearly all actives have a fitted effect of over 20% in size
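AmpC (5.3 nM in the dispensed reagent) in 20 mM phosphate pH 7.0 with 0.01% (detergent screen) or 0.0001% Triton X-100 was preincubated with compounds for 15 min at room temperature. Nitrocefin was then added from an 800 uM solution, and hydrolysis was followed at 480 nm.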
Shiga inhibitor = Shiga toxin inhibition | Vero cells, Shiga toxin protein synthesis inhibition reporter | inhibition, % at 38.7 µM | AID 2315 | 290,000 compounds, 9.2% hits; in the data active means inhibition mostly above about 28%, no sharp cut-off; inactive means mostly below about 43%
Numbers stand for hits; - = inactive; ? = inconclusive; . = not tested or not shown; + = active, no number. Unless noted, the call rests on the fitted dose curve; in most records, active means well fitted curve in the direction sought with a large enough effect; inconclusive means small, poorly fitted or top-dose-only effect, or another doubt; inactive means no such curve, though single readings can be large; an effect the other way counts as inactive or inconclusive.

SMILES	SARS PLP yeast	AMA1-RON2 inh	AmpC inh detg	CHX counter	AmpC no deterg	Shiga inhibitor
C[C@]12CC[C@H]3[C@@H](CCC4=CC(=O)CC[C@@]43C)[C@@H]1CC[C@@H]2C(=O)CO	-	-	-	-	-	-
Cc1ccc(S(=O)(=O)N2CCN(C(=O)Cc3ccccc3)CC2)cc1C	-	-	-	.	-	.
O=C(Nc1ccccc1Cl)C1CCN(Cc2cnn(-c3ccccc3)c2-n2cccc2)CC1	-	-	-	27	-	-
Cc1cc(C(=O)CSc2nnnn2C)c(C)n1C1CC1	-	-	-	56.1	-	150.6
CCOc1ccc(C(=O)Nc2nc(C)c(C(=O)OC)s2)cc1	-	-	-	35	-	51
COC(=O)c1cccc(NC(=O)CCc2ccccc2)c1	-	-	-	57.6	-	57.5
CC(=O)c1ccc(OCCCC(=O)NC2CCC(C)CC2)cc1 (stereo not given)	-	-	-	-	-	-
Cc1cccc(NC(=O)Nc2cccnc2)c1C	-	-	-	-	-	-
CCC(=O)Nc1nc(C)c(-c2csc(Nc3ccccn3)n2)s1	-	-	-	33	-	103
Cc1oc(-c2cccc(C(F)(F)F)c2)nc1CN1CCC[C@H]1CO	-	-	-	-	-	-
Cc1ccc(S(=O)(=O)Nc2ccccc2CNc2ccccn2)cc1	-	-	-	22	-	37
COc1ccc(C(=O)O/N=C(\C)c2nccs2)cc1	-	-	-	26	-	-
CC1=NN(S(=O)(=O)c2ccc(Cl)cc2Cl)C(=O)c2ccccc2O1	-	-	?	12	-	-
CC(C)(C)c1ccc(/C=N/Nc2nncn2N)cc1	-	-	?	17	-	-
CCN(CC)c1ccc(/C=C(\C#N)C(=O)NCc2ccco2)cc1	-	.	-	36	-	43
CCCN(S(=O)(=O)c1ccc(OCC)cc1)S(=O)(=O)c1cccs1	-	-	-	28	-	37
CC1CN(S(=O)(=O)c2ccc(C(=O)Nc3nc(-c4cc5ccccc5o4)cs3)cc2)CC(C)O1 (stereo not given)	-	-	-	-	-	-
O=C(Nc1ccc(C2SCCS2)cc1)c1ccccc1	-	-	-	60	-	136
Cn1cnnc1SCc1ccc(C(=O)NN)cc1	-	-	-	45	-	-
COc1ccccc1CNC(=O)Cc1ccc(Br)cc1	-	-	-	34.8	-	+
O=c1cc(N2CCc3ccccc3C2)[nH]c(=O)n1-c1ccccc1Cl	-	-	-	-	10µM	-
Cc1cc(=O)[nH]c(SCn2nnc3ccccc3c2=O)n1	-	-	-	-	-	-
CC(=O)C(Sc1ccc2nnc(-c3cccnc3)n2n1)C(C)=O	-	-	-	-	-	-
Cn1ccc2c(N3CCC3)cc3c(c21)C1CCC3O1 (stereo not given)	.	-	.	.	.	.
COc1ccc(S(=O)(=O)N2CCOC2CNC(=O)C(=O)NCCN2CCOCC2)cc1 (stereo not given)	-	-	-	-	-	-
SMILES	SARS PLP yeast	AMA1-RON2 inh	AmpC inh detg	CHX counter	AmpC no deterg	Shiga inhibitor
CN(C)c1cccc(C(=O)N2CCCC(CCC(=O)NCc3ccccc3F)C2)c1 (stereo not given)	-	-	-	30	-	-
COc1ccc2c(c1)CCc1c(C(=O)N3CCOCC3)noc1-2	-	-	-	31.1	-	74.0
O=C(CSCc1ccccc1)NNC(=S)Nc1cccc(Cl)c1Cl	-	-	?	-	0.16µM	-
O=C(Nc1c(-c2ccc(F)cc2)nc2ccccn12)c1ccc(F)cc1	-	-	-	-	-	-
CN(C)C(=O)C(CCN1CCC(O)(c2ccc(Cl)cc2)CC1)(c1ccccc1)c1ccccc1	-	-	-	-	-	-
COc1cccc2cc(C(=O)NCCc3c(C)[nH]c4ccc(Br)cc34)c(=O)oc12	.	.	-	.	.	.
Cn1c2ccccc2c2cnn(CC(=O)O)c(=O)c21	-	-	-	-	-	-
O=C(O)c1ccc(-n2c(-c3ccccc3)n[nH]c2=S)cc1	-	-	-	-	-	-
O=C(Oc1ccc(/C=N/NC(=O)c2ccccn2)cc1)c1ccc(Br)cc1	.	-	.	.	.	.
Fc1ccc(-c2nc3c(Cl)cc(C(F)(F)F)cn3c2Cl)cc1	-	-	-	32	-	+
COc1ccc(CC(=O)Nc2cccc(-c3nnc(-c4ccccc4)o3)c2)cc1OC	-	-	-	49	-	96
Cc1cc(C)n2nc(-c3ccc(F)cc3)cc2n1	.	-	.	.	.	.
CC(C)C(=O)Nc1ccc2oc(-c3cc(F)c(F)cc3Cl)nc2c1	-	-	?	-	-	-
CCOC(=O)C1(Cc2cccc(Cl)c2)CCCN(C(=O)c2cc(C)on2)C1 (stereo not given)	-	-	-	28	-	59
CC(NC(=O)Nc1ccc(Cl)cc1)c1ccc2c(c1)OCO2 (stereo not given)	-	-	?	-	8.91µM	-
Cc1ccc(Nc2nc(N)c([N+](=O)[O-])c(N3CCOCC3)n2)cc1	-	-	-	-	-	-
CCOC(=O)C1(Cc2ccc(OC)cc2)CCN(C(=O)c2cc(C)nn2C)CC1	-	-	?	14	-	-
Cc1ccc(-c2ccc(CCC(=O)O)o2)cc1	-	-	-	38	-	45
CNS(=O)(=O)c1cccc(C(=O)OCC(=O)N2CCCC2)c1	-	-	-	-	-	-
Cc1ccccc1OCc1nc(-c2ccc(NC(=O)c3ccc4c(c3)OCO4)cc2)no1	-	-	?	-	-	-
CCN1CCN(C(=O)c2ccc3c(=O)n(CCc4ccccc4)c(=O)[nH]c3c2)CC1	-	-	?	20.3	-	59.0
COC(=O)C(O)(c1ccc(NC(=O)c2cccs2)cc1)C(F)(F)F (stereo not given)	-	-	-	33.3	-	71.7
Nc1cc(N)nc(SCCc2ccccc2)n1	-	-	-	16	-	-
Cc1cc(C)cc(NC(=O)Cc2ccc(NC3=NC4CS(=O)(=O)CC4S3)cc2)c1 (stereo not given)	-	-	-	-	-	-
O=C(CCCC(=O)NCc1ccccc1)NCc1ccccc1	-	-	-	-	-	-
SMILES	SARS PLP yeast	AMA1-RON2 inh	AmpC inh detg	CHX counter	AmpC no deterg	Shiga inhibitor
Cc1cc(C)cc(NC(=O)c2cc(=O)c3ccccc3o2)c1	-	-	-	-	-	-
Cc1ccnc(NC(=O)Nc2ccc(Br)cc2Cl)c1	-	-	-	47	-	91
O=C(NNC(=S)Nc1cccc(Cl)c1)c1ccccc1	?	-	-	27	-	42
COc1ccc(NC(=O)NC(C)c2ccc3c(c2)OCO3)cc1OC (stereo not given)	-	-	?	-	-	-
O=C(NCCc1ccccn1)c1n[nH]c(=O)c2ccccc12	-	-	-	-	-	-
O=C(Nc1cc(S(=O)(=O)N2CCOCC2)ccc1N1CCCC1)c1cnccn1	-	-	-	-	-	-
NC(=O)C1=NOC(CNc2ncc(C(F)(F)F)cc2Cl)C1 (stereo not given)	-	-	-	36	-	87
CC/C(=N\NC(=O)c1ccccc1O)c1c(O)n(C2CCCCC2)c(=O)[nH]c1=O	-	-	-	23	-	52
CC(C)(C)C(=O)N1CCN(c2nc3ccc(Cl)cc3s2)CC1	-	-	-	19	-	80
Cc1ccc(C2C(=O)c3ccccc3C2=O)cc1	-	-	-	19	-	-
CCOc1ccc2nc(S(=O)(=O)NC(=O)C3(C)CCN3C(=O)c3cc(C)n(C)n3)sc2c1 (stereo not given)	.	-	.	.	.	.
